KCNH2 WT inh – KCNH2 (human, wildtype) channel inhibition. Q12809. U2OS, BacMam KCNH2, thallium flux FluxOr; stronger effect = lower value. activity change, % at 1.84 µM. hit rate 0.37% among 340,000. AID 720551;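 active means maximum activity change below -70%; inconclusive means maximum activity change between -70% and -50%; inactive means maximum activity change above -50%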; further: on the % scale 0 is the no-effect control and ±100 the full control effect
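U2OS cells were transduced with wild-type KCNH2 virus (2.03 x 10^8 / mL) for 4 h at room temperature, then cultured overnight at 37 C. Thallium flux was read with FluxOr dye. Rate constants were normalized to DMSO controls.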
SW480 rerep – inducers of DNA re-replication in SW480 colon cancer cells; SW480 DNA re-replication, Hoechst DNA content imaging, 48 h; Potency, µM (series often up to 46.1 µM), without a hit: at the top dose re-replication activation, hits mostly activators; hit rate 1.8% among 340,000; further: potency means the concentration at half of the fitted maximal effect; % of control where 0% means no effect; nearly all actives have a fitted effect of over 55% in size
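Image-based DNA-content assay: after two days of treatment, nuclei were labelled with the DNA dye Hoechst and imaged, and hits were compounds raising the count of nuclei showing high fluorescence intensity.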
KB-3-1 cytotox – kills parental KB-3-1 adenocarcinoma cells | hit rate 1.4% among 400,000 | AID 1347075 | KB-3-1 viability, CellTiter-Glo ATP luminescence, 72 h | Potency, µM (doses to about 46.1 µM), usual class: cytotoxic; further: potency means the concentration at half of the fitted maximal effect; on the % scale 0 is the no-effect control and ±100 the full control effect; nearly all actives have a fitted effect of over 60% in size
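Cytotoxicity measured as CellTiter-Glo luminescence after 72 h at 37 C. Compound titrations were pinned onto drug-naive KB-3-1 parental adenocarcinoma cells grown in DMEM with 10% FBS, and normalized data fitted to concentration-response curves.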
KCNH2 3.1 inh – inhibitors of human KCNH2 3.1 potassium channel isoform; activity change, % (tested at about 1.8 µM); hit rate 0.95% among 340,000; U2OS KCNH2 3.1, thallium flux FluxOr; stronger effect = lower value;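 active means maximum activity change below -70%; inconclusive means maximum activity change from -70% to -50%; inactive means maximum activity change above -50%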;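 further: thallium influx rate constant from kinetic fluorescence after stimulation buffer; on the % scale 0 is the no-effect control and ±100 the full control effect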
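Kinetic fluorescence (2 min after stimulation buffer) measures Tl+ influx through KCNH2 3.1 expressed by viral transduction in U2OS cells; the rate constant is normalized against DMSO controls serving as positive and negative references.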
MCF10A rereplic – DNA re-replication induction in MCF 10a cells | AID 624296 | hit rate 2.9% among 350,000 | Potency, µM (top dose mostly 46.1 µM), for inactives: at the highest dose activity, positive = re-replication, actives largely listed as activators | MCF 10A DNA re-replication, Hoechst nuclear intensity, 48 h; further: potency means the concentration at half of the fitted maximal effect; % of control where 0% means no effect; nearly all actives have a fitted effect of over 50% in size
KB-V1 cytotox – kills drug-selected multidrug resistant KB-V1 cells; KB-V1 MDR cells viability, CellTiter-Glo, 72 h; Potency, µM (series often up to 46.1 µM), actives largely listed as cytotoxic; hit rate 3.4% among 400,000; further: potency means the concentration at half of the fitted maximal effect; on the % scale 0 is the no-effect control and ±100 the full control effect; nearly all actives have a fitted effect of over 60% in size
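Cytotoxicity via CellTiter-Glo luminescence after 72 h compound exposure at 37 degrees C. Cells: drug-selected KB-V1 line, DMEM phenol-red free plus 10% FBS. Compounds tested at multiple concentrations; normalized data fitted to concentration-effect curves.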
* = called active by the depositor; ! = repeats disagree; [ ] = remark or other dose. The list is not random: actives were taken first. Their share in the collection is about 7.6%. Unless noted, the call rests on the fitted dose curve; in most records, active means well fitted curve in the direction sought with a large enough effect; inconclusive means small, poorly fitted or top-dose-only effect, or another doubt; inactive means no such curve, though single readings can be large; an effect the other way counts as inactive or inconclusive.

Results for Cc1onc(-c2ccccc2)c1C(=O)N[C@@H]1C(=O)N2C1SC(C)(C)[C@@H]2C(=O)O (stereo not given in full) ?
KCNH2 WT inh: -3; SW480 rerep: inconclusive; KB-3-1 cytotox: inactive; KCNH2 3.1 inh: -2; MCF10A rereplic: -1%; KB-V1 cytotox: inactive

Results for CCN(CC)S(=O)(=O)c1ccc(C(=O)O)cc1 ?
KCNH2 WT inh: 0; SW480 rerep: inconclusive; KB-3-1 cytotox: inactive; KCNH2 3.1 inh: 9; MCF10A rereplic: 1%; KB-V1 cytotox: inactive

What do the screens show for `C[C@H]1CCC/C=C/[C@@H]2C[C@H](O)C[C@H]2[C@@H](O)/C=C/C(=O)O1`?
KCNH2 WT inh: 20; SW480 rerep: inconclusive; KB-3-1 cytotox: 0.18µM*; KCNH2 3.1 inh: -6; MCF10A rereplic: 5%; KB-V1 cytotox: 0.18µM*

How did CCN(CC)CCOC(=O)C(C)(c1ccccc1)c1ccccc1 do in these assays?
SW480 rerep: 1%; MCF10A rereplic: inconclusive

What do the screens show for `CCCCn1c(O)c(C(CC)=NCc2ccc(F)cc2)c(=O)[nH]c1=O`?
KCNH2 WT inh: -1; SW480 rerep: -4%; KB-3-1 cytotox: inconclusive; KCNH2 3.1 inh: -17; MCF10A rereplic: 15%; KB-V1 cytotox: 10µM*

What do the screens show for `Cc1oc2cc3oc(=O)c(CCC(=O)N4CCCCC4)c(C)c3cc2c1C`?
KB-3-1 cytotox: inactive; KB-V1 cytotox: inactive

What do the screens show for `OC(O)C(Cl)(Cl)Cl`?
SW480 rerep: 1%; MCF10A rereplic: -6%

How did CC1CC(C)CC(C)C(O)C(C#N)=CC=CCC(C2CCCC2C(=O)O)OC(=O)CC(O)C(C)C1 (stereo not given) do in these assays?
KCNH2 WT inh: -4; SW480 rerep: inconclusive; KB-3-1 cytotox: 1.2µM*; KCNH2 3.1 inh: 16; MCF10A rereplic: 0.13µM*; KB-V1 cytotox: 6.5µM*

What do the screens show for `CCCCn1c(O)c(C(=O)/C=C/c2c[nH]c3ccccc23)c(=O)[nH]c1=O`?
KCNH2 WT inh: -8; SW480 rerep: inconclusive; KB-3-1 cytotox: inactive; KCNH2 3.1 inh: -7; MCF10A rereplic: 18µM*; KB-V1 cytotox: inactive

What do the screens show for `c1ccc(/N=C2\N=C(Nc3ccccn3)c3ccccc32)nc1`?
KCNH2 WT inh: 0; SW480 rerep: inconclusive; KB-3-1 cytotox: inactive; KCNH2 3.1 inh: -4; MCF10A rereplic: 23%; KB-V1 cytotox: 2.9µM*

How did Fc1ccc(C(OCCN2CCN(CCCc3ccccc3)CC2)c2ccc(F)cc2)cc1 do in these assays?
SW480 rerep: inconclusive; KB-3-1 cytotox: inconclusive; MCF10A rereplic: 21µM*; KB-V1 cytotox: 16µM*

Results for C[C@]12C=CC(=O)C=C1CC[C@@H]1[C@@H]2CC[C@@]2(C)[C@H]1CC[C@]2(C)O ?
SW480 rerep: 0%; MCF10A rereplic: 16%

How did COc1ccc(-c2nc(CN3C(=O)CN=C(c4ccccc4)c4ccccc43)c(C)o2)cc1 do in these assays?
KB-3-1 cytotox: 15µM*; KB-V1 cytotox: inconclusive

What do the screens show for `Clc1ccc(CCC(Cn2ccnc2)Sc2c(Cl)cccc2Cl)cc1` (stereo not given)?
KCNH2 WT inh: 29; SW480 rerep: -56%; KB-3-1 cytotox: inconclusive; KCNH2 3.1 inh: inconclusive; MCF10A rereplic: inconclusive; KB-V1 cytotox: 21µM*

What do the screens show for `O=C1NC(=O)N(c2ccccc2)C(=O)/C1=C\C=C\c1ccccc1`?
KCNH2 WT inh: 18; SW480 rerep: 3.3µM*; KB-3-1 cytotox: inconclusive; KCNH2 3.1 inh: 11; MCF10A rereplic: 23µM*; KB-V1 cytotox: inconclusive

How did CC/C(=N\N1CCCCCC1)c1c(O)n(-c2ccccc2C)c(=O)[nH]c1=O do in these assays?
KCNH2 WT inh: 8; SW480 rerep: -1%; KB-3-1 cytotox: inactive; KCNH2 3.1 inh: -2; MCF10A rereplic: 11%; KB-V1 cytotox: 12µM*

Results for CC1CN(C)C(C)(C)CC1(O)c1ccccc1 (stereo not given) ?
KCNH2 WT inh: -3; SW480 rerep: inconclusive; KB-3-1 cytotox: inactive; KCNH2 3.1 inh: 4; MCF10A rereplic: 16µM*; KB-V1 cytotox: inactive

Results for O=C(c1ccc(Cl)cc1)C1CCCN(Cc2ccc3ncccc3c2)C1 (stereo not given) ?
KCNH2 WT inh: 42; SW480 rerep: -2%; KB-3-1 cytotox: inconclusive; KCNH2 3.1 inh: -14; MCF10A rereplic: inconclusive; KB-V1 cytotox: 4.1µM*

What do the screens show for `CN(C)c1ccc(-[n+]2c(-c3ccccc3)cc(-c3ccccc3)cc2-c2ccccc2)cc1`?
KCNH2 WT inh: 7; SW480 rerep: inconclusive; KB-3-1 cytotox: 0.65µM*; KCNH2 3.1 inh: -21; MCF10A rereplic: inconclusive; KB-V1 cytotox: 21µM*

How did Cc1ccc(-n2c(/C=C\c3ccc(F)c(F)c3)nc3ccccc3c2=O)c(C)c1 do in these assays?
KB-3-1 cytotox: 2.9µM*; KB-V1 cytotox: 4.1µM*

Results for C[C@](O)(CS(=O)(=O)c1ccc(F)cc1)C(=O)Nc1ccc(C#N)c(C(F)(F)F)c1 ?
SW480 rerep: 2%; MCF10A rereplic: 7%

How did Nc1nc(F)nc2c1ncn2[C@@H]1O[C@H](CO)[C@@H](O)[C@H]1O do in these assays?
KCNH2 WT inh: 7; SW480 rerep: inconclusive; KB-3-1 cytotox: 1.2µM*; KCNH2 3.1 inh: -3; MCF10A rereplic: 4.1µM*!; KB-V1 cytotox: 1.5µM*

What do the screens show for `N#Cc1ccc(N2CCNCC2)c(F)c1`?
KCNH2 WT inh: inconclusive; SW480 rerep: -4%; KB-3-1 cytotox: inactive; KCNH2 3.1 inh: -76*; MCF10A rereplic: 3%; KB-V1 cytotox: inactive

What do the screens show for `COc1cccc(/C=C/c2nc3ccccc3c(=O)n2-c2ccc(Cl)cc2)c1OC`?
KB-3-1 cytotox: inactive; KB-V1 cytotox: inactive

What do the screens show for `C[C@]12CCC(=O)C(O)=C1CC[C@@H]1[C@H]3CCC(=O)[C@@]3(C)CC[C@@H]12`?
SW480 rerep: -2%; MCF10A rereplic: 15%

Results for CCOP(=O)(Cc1ccccc1)OCC ?
KCNH2 WT inh: 10; SW480 rerep: -4%; KB-3-1 cytotox: inactive; KCNH2 3.1 inh: -4; MCF10A rereplic: -36%; KB-V1 cytotox: inactive

How did CCOC(=O)c1ccc(-[n+]2c(-c3ccccc3)cc(-c3ccccc3)cc2-c2ccccc2)cc1 do in these assays?
KCNH2 WT inh: -12; SW480 rerep: inconclusive; KB-3-1 cytotox: inactive; KCNH2 3.1 inh: -3; MCF10A rereplic: inconclusive; KB-V1 cytotox: inactive

What do the screens show for `CCC1C(c2cc(OC)c(OC)c(OC)c2)c2cc3c(cc2OC1N1CCCC1)OCO3` (stereo not given)?
KCNH2 WT inh: -44; SW480 rerep: 8.2µM*; KB-3-1 cytotox: 4.1µM*; MCF10A rereplic: 4.1µM*; KB-V1 cytotox: 5.2µM*

What do the screens show for `CCN1CCN(c2ccc(NC(C)=O)cc2Cl)CC1`?
KCNH2 WT inh: 6; SW480 rerep: -4%; KB-3-1 cytotox: inactive; KCNH2 3.1 inh: -4; MCF10A rereplic: inconclusive; KB-V1 cytotox: inactive
